Drawing on PubChem BioAssay AID1259343 (VanderVen Lab, College of Veterinary Medicine, Cornell …, 2017), this text covers inhibition for 100 molecules.

Screen size: about 6,200 compounds; about 2,900 (47%) were called active. No stated cut-off is given here; in the data, active means inhibition above about 50%; inactive means the rest. The set was probably picked from earlier hits. The list shows a part of the results.

A short description of this test: Mycobacterium tuberculosis growth inhibition, primary screen (AID 1259343). Conditions: inhibition: at 10 µM, stronger effect = higher value; outcome: 10 uM.
For orientation: inhibition means the change of the read-out against control, counted positive when it falls. Take `CCN(CC)CCN(C(=O)c1ccnn1CC)c1nc2c(C)c(Cl)ccc2s1`: the inhibition is 38.3% (inactive).

For the molecule `Fc1ccc(-c2nnc(-c3ccc4c(c3)OCO4)o2)cc1`, the inhibition is 70.5% (active). Consider `O=C(Nc1ccc(Oc2ccccc2)nc1)C1CCN(Cc2cccc3nonc23)CC1`, for which the inhibition result is “inactive”. Under `O=C(Nc1nc2c(s1)CCc1ccccc1-2)C1CC1` stands 64% (active); under `CC(C)Oc1cccc(CN2CCN(c3ccnc(N(C)C)n3)CC2)c1`, 91% (active); under `Brc1ccccc1-c1nnc(SCc2ncc(-c3ccccc3)o2)o1`, -4.92% (inactive). For `CCCCc1ccc(NC(=O)COC(=O)C23CCC(=O)N2CCS3)cc1` (stereo not given), the inhibition was 95.3% (active). Under `O=C1OCC(CO)(CO)N=C1NNc1ccc(Cl)cc1` stands 81.8% (active); under `NC(=O)c1c(NC(=O)C2CCCCC2)sc2c1CCCC2`, -14.9% (inactive).

Turning to `Cc1ccccc1CN1CCN(c2ccc(S(=O)(=O)C(F)F)cc2)CC1`, the inhibition is 27.6% (inactive). As for `CC(C)c1ccc(NC(=O)CCN2CCN(CC3CCCO3)CC2)cc1` (stereo not given), the figure is 83.5% (active). Under `O=C(c1cnc2cc3c(cc2c1)OC1(CCCC1)O3)c1ccccc1O` stands -7.11% (inactive); under `O=c1[nH]c(O)c(N=Nc2ccc(SC(F)F)cc2)c(=O)[nH]1`, 84% (active); under `O=C(NCc1ccc(Oc2ccc(F)cc2)cc1)C1CC=CCC1` (stereo not given), 88.9% (active). Consider `Cc1ccc(Cc2nnc(SCC(=O)Nc3ccc(OC(F)F)cc3)[nH]c2=O)cc1`, for which the inhibition is 44.2% (inactive). As for `O=C(CSc1nnc(SCc2ccccc2)s1)NN=Cc1ccc([N+](=O)[O-])cc1`, the figure is 83.1% (active); as for `Cc1cc(C)cc(OCCN(C)C(=O)Nc2ccc(F)cc2)c1`, 30.4% (inactive). As for `O=S(=O)(Nc1nc2c(F)cc(F)cc2s1)c1ccc(F)cc1F`, the figure is 73.8% (active); as for `COc1cccc(Nc2nc(C(N)C3CCCCC3)cs2)n1` (stereo not given), 86.2% (active). For the molecule `COc1cc(C=Nc2ccc(I)cc2)cc(OC)c1OC`, the inhibition is 75.7% (active). As for `Clc1cc(CSc2nnnn2C2CCCC2)cc2c1OCCO2`, the figure is -23.6% (inactive); as for `COCCn1c(O)c(C=NNC(=O)c2cc(Cl)ccc2O)c(=O)[nH]c1=S`, 45.1% (inactive). Under `C=CCc1c(C)nc2c(-c3cccc(Cl)c3)c(C)[nH]n2c1=O` stands 99.8% (active); under `Nc1ccc(-c2nc(-c3ccccc3)c3cc(N)ccc3n2)cc1`, 29.6% (inactive); under `Cc1nc(-c2ccc(NC(=O)COC3CCCCC3)cc2)cs1`, 95% (active). As for `O=C(O)Cc1cc(-c2ccc3c(c2)OCCO3)on1`, the figure is 73.2% (active).

Regarding `O=S(=O)(c1ccc(Cl)s1)N1CCCc2cccc(O)c21`, the inhibition is 43.4% (inactive). On to `COc1ccccc1-c1nnc(SCC(=O)c2ccc3c(c2)OCO3)o1`, for which the inhibition is -33.1% (inactive). Under `COc1cccc(NC(=O)N2CCc3nc(Nc4cc(Cl)cc(Cl)c4)ncc3C2)c1` stands 33.2% (inactive); under `CC(C)(C)c1csc(-c2cccc(OCC(N)=O)c2)n1`, 35.2% (inactive). Under `Cc1nc(-c2ccc(Cl)cc2)nc(N2CCNCC2)c1C` stands 79.2% (active); under `N#Cc1ccc(NC(=O)Cc2ccc(Cl)c(Cl)c2)cc1`, 17.6% (inactive); under `O=[N+]([O-])c1cccnc1Oc1ccc(Oc2ccccc2)cc1`, 94.5% (active).

Turning to `CC1=CC(=NNc2ccc(S(N)(=O)=O)cc2[N+](=O)[O-])CC(C)(C)C1`, the inhibition is -10.6% (inactive). As for `O=[N+]([O-])c1cc(S(=O)(=O)Nc2ccc(Br)cc2)ccc1Cl`, the inhibition was 66.2% (active).

As for `O=C(NS(=O)(=O)c1cncc(Br)c1)c1ccc(OC(F)(F)F)cc1`, the inhibition was 18.9% (inactive). With `N#Cc1cccc(C(=O)NCc2cccnc2OC2CCCC2)c1`, the inhibition was -4.09% (inactive). With `CCc1c(C)nc(-n2nc(C)cc2NC(=O)c2cccc([N+](=O)[O-])c2C)[nH]c1=O`, the inhibition was 102% (active).

Turning to `O=c1nc(SCc2cccc(C(F)(F)F)c2)nc2ccccn12`, the inhibition was -26.8% (inactive). Take `Cc1c(CN(C)Cc2nc(Cc3cccc(C(F)(F)F)c3)no2)[nH]c2ccccc12`: the inhibition is 66.5% (active).

As for `CC(=O)Nc1ccc(NC(=O)Cn2nc(C)c([N+](=O)[O-])c2C)cc1`, the inhibition is 92.6% (active). Consider `O=C1CSC(=NN=C2NC(=O)C(CC(=O)Nc3ccc(Br)cc3)S2)N1` (stereo not given), for which the inhibition is 18.9% (inactive). Regarding `O=C(Nc1ccc(Oc2ccccc2)cc1)C1=COCCO1`, the inhibition is 49.4% (inactive).

On to `CCCc1nc(CN2Cc3ccccc3-c3ccccc3C2)no1`, for which the inhibition was -15.3% (inactive). Under `COc1cc(NC(=O)CNCCN2CCOC2=O)ccc1Cl` stands 55.3% (active); under `CCN(CC(=O)Nc1ccc(C#N)cc1)C1CCCCC1`, -29.6% (inactive); under `CC1CCc2nc(NC(=O)C3CCN(c4ncccn4)CC3)sc2C1` (stereo not given), 90.3% (active). Under `CC(C)NC(=O)c1ccc(OCc2cccs2)cc1` stands -17.8% (inactive); under `Cc1ccc(NC(=O)c2ccc(S(N)(=O)=O)c(C)c2)cc1C`, 31.7% (inactive). Under `CCOC(=O)c1ccc(NC(=O)CSc2nc(=O)n3ccccc3n2)cc1` stands 90.4% (active). For `O=C(c1ccc(-c2ccccc2)cc1)C1CCCN(C(=O)CSc2ncccn2)C1` (stereo not given), the inhibition was 9.54% (inactive). As for `CN(C)c1ccc(C=NNC2=Nc3cccc4cccc2c34)cc1`, the figure is 18.6% (inactive). For the molecule `COc1ccc(NC(=O)c2c[nH]c3c(c(C)nn3-c3ccccc3)c2=O)cc1`, the inhibition was 67.8% (active). Under `Fc1ccc(Oc2ccc3c(C4CC4)noc3n2)cc1` stands 6.82% (inactive); under `c1nc(NC23CC4CC(CC(C4)C2)C3)c2ccsc2n1`, -13.2% (inactive); under `CCOC(=O)c1ccc(NC(=O)N2CCN(C(=O)c3cc4ccoc4n3Cc3cccc(OC)c3)CC2C)cc1` (stereo not given), 85.9% (active).

In the case of `N#CC1(C(=O)Nc2nc(-c3cccc(C(F)(F)F)c3)cs2)CCCC1`, the inhibition is 55.5% (active).

With `CN(Cc1ccoc1)C(=O)c1cn(Cc2cccc(C(F)(F)F)c2)nn1`, the inhibition was 14.9% (inactive). Under `CCC(=O)Nc1cc(C)nn1-c1nc(C)c(C)c(=O)[nH]1` stands 99.7% (active); under `O=C(NS(=O)(=O)c1ccccc1)c1cccc(Cl)c1`, 88.3% (active). Turning to `O=C(Cc1cccc(F)c1)NCc1ccc(Cl)s1`, the inhibition is 64.5% (active). As for `Cc1ccc(Cl)cc1NCc1cnc(Cl)s1`, the figure is 26.4% (inactive). Take `CCc1ccc(NC(=O)COc2ccc(Br)cn2)cc1`: the inhibition is -1.65% (inactive). Regarding `c1csc(-c2noc(CN3CCCN(c4nc5ccccc5s4)CC3)n2)c1`, the inhibition was 91.6% (active). Turning to `COc1cccc(Nc2nc(C(N)Cc3ccc(F)cc3)cs2)n1` (stereo not given), the inhibition was 86.6% (active).

`COc1ccc(N=C2SCCN2CC(=O)c2ccc(Cl)cc2)cc1`: the inhibition is -4.26% (inactive). In the case of `Cc1nccn1CC(O)Cn1c2ccc(Cl)cc2c2cc(Cl)ccc21` (stereo not given), the inhibition was 66.4% (active).

As to `CCOC(=O)Cn1c(=NC(=O)c2ccccc2[N+](=O)[O-])sc2cc(C(C)C)ccc21`, the inhibition is 3.22% (inactive).

`Cc1ccc(C(=O)Nc2ccc(OCC#N)cc2)cc1C`: the inhibition is 22% (inactive). Under `C=CCN(c1ccccc1)S(=O)(=O)c1ccc(Br)cc1Cl` stands 27.3% (inactive); under `COc1cccc(-c2ccc(NC(=O)C3CCCN(Cc4cccc(O)c4)C3)cc2)c1` (stereo not given), 70.1% (active); under `O=c1cc(CSc2nnc(-c3ccc(Cl)s3)o2)occ1O`, 80.1% (active). With `O=C(O)c1cnc(Nc2ccc(F)c(F)c2)c(Cl)c1`, the inhibition is 30.5% (inactive). As for `CC(=O)c1ccc(OC(=O)COc2cccc(OCCC(C)C)c2)cc1`, the figure is 67.6% (active); as for `CN1CCc2c(sc(NC(=O)C(C)(C)C)c2-c2nc3ccccc3s2)C1`, 52.2% (active). As for `CC1CCN(c2nnc(C(=O)Nc3ccccc3)c3ccccc23)CC1`, the figure is 24.6% (inactive).

Turning to `CCOC(=O)c1c(N)sc(C(N)=O)c1C`, the inhibition is 84.7% (active).

As to `Cc1cc(=O)[nH]c(-n2nc(C)cc2NC(=O)/C=C/c2ccc3c(c2)OCO3)n1`, the inhibition is 101% (active). For the molecule `COC(=O)c1ccc(CN(Cc2sccc2C)C2CC2)o1`, the inhibition was 98.5% (active). For the molecule `Cc1nc2sc(C)c(C)n2c(=O)c1NC(=O)c1ccc(-c2ccccc2)cc1`, the inhibition was 34.6% (inactive). On to `Nc1ccc2oc(CCc3ccccc3)nc2c1`, for which the inhibition is 33% (inactive). For `Oc1c(N=Nc2ccc3c(c2)OCCO3)sc2ccccc12`, the inhibition was 38.8% (inactive). Under `CC(C)c1cc(C(=O)NCc2nc(Cc3cccs3)no2)n(C)n1` stands 13.7% (inactive); under `Cc1ccc(C(=O)NCCN(C)c2ccccc2)c(C)c1`, 35.9% (inactive); under `N#CCSc1nc2c(c(C3CC=CCC3)c1C#N)CCC2` (stereo not given), 66.1% (active).

Take `CCCC1=NN(c2nc3ccccc3s2)C(=O)C1C(C)=Nc1ccc(C(=O)OCC)cc1` (stereo not given): the inhibition was 98.8% (active). Under `FC(F)(F)c1ccc2c(c1)n(Cc1ccc(Cl)c(Cl)c1)c1[n+]2CCCCC1` stands 10.6% (inactive); under `C=CCn1c(SCCC#N)nc2sc3c(c2c1=O)CCCC3`, 80.7% (active); under `N#Cc1c(N)sc2c1CCN(c1nccc(C(F)(F)F)n1)C2`, -0.04% (inactive).

Consider `c1ccc(-c2noc3nc(NC4CC4)ccc23)cc1`, for which the inhibition is 44.6% (inactive). As for `CCCc1cc(=O)[nH]c(-n2nc(C)cc2NC(=O)CC(c2ccccc2)c2ccccc2)n1`, the figure is 101% (active); as for `Oc1c(N=Nc2ccccc2)cc2c3c1CCCN3CCC2`, 16.8% (inactive); as for `CN(C)C(=O)CSc1nnc(-c2ccc(Br)cc2)o1`, 78.2% (active). Consider `CCCCCSc1n[nH]c(-c2ccc(C)cc2)n1`, for which the inhibition was 84.7% (active). `O=C(NCC1CC1)c1csc(N2CCN(Cc3ccc(Cl)cc3)C2=O)n1`: the inhibition was 33.3% (inactive). `O=S(=O)(Nc1nc2c(ccc3ccccc32)s1)c1ccc(Cl)s1`: the inhibition is 22.8% (inactive). Under `CCOc1ccc(-c2n[nH]c(=S)o2)cc1` stands 48.7% (inactive); under `Cc1csc2nc(O)c(C(=O)NCCc3ccccc3)c(=O)n12`, 82.8% (active); under `O=C(Nc1nnc(-c2ccc3c(c2)OCCO3)o1)c1cccc2ccccc12`, 98.7% (active). Under `Cc1cc(OCC(O)CN(Cc2ccccc2)C(C)(C)C)ccc1[N+](=O)[O-]` (stereo not given) stands 0.53% (inactive).
